{
  "source": "PubChem BioAssay AID651730",
  "about": "(NMMLSC, 2012)",
  "note": "Values without a mark were called inactive. No rule for the calls is given here.",
  "data": [
    {"test": "V-ATPase regulators in yeast, S. cerevisiae, pHLuorin, powder sets 2-3, dose response (AID 651730)", "conditions": "S. cerevisiae vacuolar pH, pHluorin fluorescence; series mostly up to 100 µM; response, percent: at the top concentration", "units": {"response, percent": "%"}, "values": [
      {"smiles": "NS(=O)(=O)c1cccc(C(=O)N2CCN(c3nc4ccc(F)cc4s3)CC2)c1", "response, percent": -1.45},
      {"smiles": "Nc1ncc(C(=O)N2CCN(c3nc4ccc(F)cc4s3)CC2)o1", "response, percent": -1.66},
      {"smiles": "NC(=O)c1cccc(C(=O)N2CCN(c3nc4ccc(F)cc4s3)CC2)c1", "response, percent": 2.34},
      {"smiles": "CN(C)Cc1ccc(C(=O)Nc2ccccc2N2CCOCC2)o1", "response, percent": -0.34},
      {"smiles": "NC(=O)c1ccc(C(=O)N2CCN(c3nc4ccc(F)cc4s3)CC2)o1", "response, percent": -1.73},
      {"smiles": "O=C(c1ccc(Br)o1)N1CCN(c2nc3ccc(F)cc3s2)CC1", "response, percent": 1.17},
      {"smiles": "COCc1cccc(C(=O)Nc2ccccc2N2CCOCC2)c1", "response, percent": 3.7},
      {"smiles": "CN(C)Cc1cccc(C(=O)N2CCN(c3nc4ccc(F)cc4s3)CC2)c1", "response, percent": -4.07},
      {"smiles": "Cc1ccc(C(=O)N2CCN(c3nc4ccc(F)cc4s3)CC2)o1", "response, percent": 0.15},
      {"smiles": "N#Cc1cccc(C(=O)N2CCN(c3nc4ccc(F)cc4s3)CC2)c1", "response, percent": 0.65},
      {"smiles": "CN(C)Cc1ccc(C(=O)N2CCN(c3nc4ccc(F)cc4s3)CC2)o1", "response, percent": -1.38},
      {"smiles": "Nc1cncc(C(=O)N2CCN(c3nc4ccc(F)cc4s3)CC2)n1", "response, percent": -13.4},
      {"smiles": "O=C(c1cccc(C(F)(F)F)c1)N1CCN(c2nc3ccc(F)cc3s2)CC1", "response, percent": 6.58},
      {"smiles": "CN(C)S(=O)(=O)c1cccc(C(=O)N2CCN(c3nc4ccc(F)cc4s3)CC2)c1", "response, percent": 8.43},
      {"smiles": "CC(C)(C)c1ccc(C(=O)Nc2ccccc2N2CCOCC2)o1", "response, percent": -1.99},
      {"smiles": "O=C(Nc1ccccc1N1CCOCC1)c1cccc(C(F)(F)F)c1", "response, percent": 1.12},
      {"smiles": "CS(=O)(=O)Cc1cccc(C(=O)N2CCN(c3nc4ccc(F)cc4s3)CC2)c1", "response, percent": 1.15},
      {"smiles": "O=C(Nc1ccccc1N1CCOCC1)c1ccc(Br)o1", "response, percent": -7.84},
      {"smiles": "CS(=O)(=O)c1ccc(C(=O)Nc2ccccc2N2CCOCC2)o1", "response, percent": 3.26},
      {"smiles": "COCc1cccc(C(=O)N2CCN(c3nc4ccc(F)cc4s3)CC2)c1", "response, percent": 0.01},
      {"smiles": "O=C(Nc1ccccc1N1CCOCC1)c1cc(Cl)ccn1", "response, percent": 9.85},
      {"smiles": "Cc1cncc(C(=O)N2CCN(c3nc4ccc(F)cc4s3)CC2)n1", "response, percent": -6.23},
      {"smiles": "O=C(c1ccc(-c2ccccc2)o1)N1CCN(c2nc3ccc(F)cc3s2)CC1", "response, percent": -0.43},
      {"smiles": "CC(C)(C)c1ccc(C(=O)N2CCN(c3nc4ccc(F)cc4s3)CC2)o1", "response, percent": 4.73},
      {"smiles": "O=C(c1cccc(Cl)n1)N1CCN(c2nc3ccc(F)cc3s2)CC1", "response, percent": 8},
      {"smiles": "Cc1cccc(C(=O)N2CCN(c3nc4ccc(F)cc4s3)CC2)n1", "response, percent": 1.45},
      {"smiles": "O=C(c1cc(Cl)ccn1)N1CCN(c2nc3ccc(F)cc3s2)CC1", "response, percent": -4.21},
      {"smiles": "O=C(Nc1ccccc1N1CCOCC1)c1cncc(Cl)n1", "response, percent": -11.5},
      {"smiles": "Cc1ccnc(C(=O)N2CCN(c3nc4ccc(F)cc4s3)CC2)c1", "response, percent": 1.25},
      {"smiles": "O=C(c1ccc(C(F)(F)F)o1)N1CCN(c2nc3ccc(F)cc3s2)CC1", "response, percent": -1.21},
      {"smiles": "COCc1ccc(C(=O)N2CCN(c3nc4ccc(F)cc4s3)CC2)o1", "response, percent": -1.66}
    ]}
  ]
}
